# Measured values taken from the supplement of paper PMC4894684.
# Structures can show the parent of a compound that is named as a salt. ± gives the standard deviation of the averaged measurements.
# Test system: Toxoplasma gondii RH (in HFF)
# Test: parasite growth relative to the screen mean (all compounds = 100%); higher = less inhibition of parasite growth
# Details: 5 µM; 72 h; oxygen 21 %
# Procedure, shortened: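 Values give growth relative to the screen mean. The screen mean (all compounds) is set at 100%, and two screens were averaged. Compounds at 5 µM final were placed on confluent human foreskin fibroblasts, which were infected within 2 h with RH β-Gal–GFP Toxoplasma (MOI 1:5) and kept 72 h at 21% O2 before a CPRG β-Gal readout against in-plate standard curves.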
row,SMILES,parasite growth
1,Cc1onc(O)c1C[C@H](N)C(=O)O,113 ± 34%
2,"BrC1C(Br)C(Br)C(Br)C(Br)C1Br (stereo not drawn) [1,2,3,4,5,6-Hexabromocyclohexane]",112 ± 29%
3,Cc1ncc(CN2CC=C(c3ccccc3)CC2)c(N)n1,135 ± 13%
4,NC(C(=O)O)c1nn[nH]n1 (racemic) [(RS)-(Tetrazol-5-yl)glycine],146 ± 30%
5,Clc1cccc(SC2CCNCC2)n1 [Anpirtoline hydrochloride],76.4 ± 27%
6,COc1ccc2c(c1)c(CCN1CCOCC1)c(C)n2C(=O)c1cccc(Cl)c1Cl,145 ± 22%
7,c1ccc2c(c1)OCC(C1=NCCN1)O2 (stereo not drawn) [Idazoxan hydrochloride],111 ± 8.1%
8,C=CCN1CC[C@]23c4c5ccc(O)c4O[C@H]2/C(=N/NC(=O)c2ccccc2)CC[C@@]3(O)[C@H]1C5 [Naloxone benzoylhydrazone],108 ± 34%
9,CS(=O)(=O)Nc1ccc(Cc2noc(-c3ccc4[nH]cc(CCN)c4c3)n2)cc1,124 ± 6.6%
10,Cc1nnc2n1-c1sc(CCC(=O)N3CCOCC3)cc1C(c1ccccc1Cl)=NC2,132 ± 22%
11,C[C@@]12C(=O)OC(=O)[C@]1(C)[C@H]1CC[C@@H]2O1 [Cantharidin],68.8 ± 46%
12,"c1ccc(C2CNCc3ccccc32)cc1 (stereo not drawn) [4-Phenyl-1,2,3,4-tetrahydroisoquinoline hydrochloride]",98.2 ± 12%
13,O=c1ccc2[nH]cc(C3=CCNCC3)c2[nH]1,65.2 ± 3.1%
14,CN1CCC(c2c[nH]c3ccc(O)cc23)CC1,177 ± 16%
15,CCN1C[C@]2(COC(=O)c3ccccc3N3C(=O)C[C@H](C)C3=O)CC[C@H](OC)[C@@]34[C@@H]5C[C@H]6[C@H](OC)[C@@H]5[C@](O)(C[C@@H]6OC)[C@](O)([C@@H](OC)[C@H]23)[C@@H]14 [Methyllycaconitine citrate],83.1 ± 5.7%
16,"CC12NC(Cc3ccccc31)c1ccccc12 (single isomer, unassigned; (+)) [(+)-MK 801 maleate]",123 ± 15%
17,CO[C@]12C[C@@H](COC(=O)c3cncc(Br)c3)CN(C)[C@@H]1Cc1cn(C)c3cccc2c13 [Nicergoline],126 ± 5.7%
18,C[C@H]1CCC/C=C/[C@@H]2C[C@H](O)C[C@H]2[C@H](O)/C=C/C(=O)O1 [Brefeldin A],< 0%
19,CCCCCCC[n+]1ccc(-c2cc[n+](CCCCCCC)cc2)cc1 [DHBP dibromide],86.1 ± 44%

row,SMILES,parasite growth
1,c1ccc2nc(N3CCNCC3)ccc2c1 [Quipazine dimaleate],115 ± 8.3%
2,NCC(CS(=O)(=O)O)c1ccc(Cl)cc1 (stereo not drawn) [Saclofen],114 ± 24%
3,O=C1C2CCN(CC2)C1(CO)CO,144 ± 4%
4,Cn1cc(C(=O)C(=O)N[C@H]2CN3CCC2CC3)c2ccccc21,96.5 ± 6.7%
5,CC(C)[C@@]1(NC(=O)[C@@H]2C[C@@H]3c4cccc5[nH]cc(c45)C[C@H]3N(C)C2)O[C@@]2(O)[C@@H]3CCCN3C(=O)[C@H](Cc3ccccc3)N2C1=O [Dihydroergocristine mesylate],8.76 ± 1.6%
6,N[C@@]1(C(=O)O)CC[C@@H](C(=O)O)C1,111 ± 27%
7,C=CCN1C[C@H](C)N([C@H](c2ccc(C(=O)N(CC)CC)cc2)c2cccc(O)c2)C[C@H]1C,110 ± 22%
8,CC[N+](CC)(CCCNC1=CC(=O)C(NCCC[N+](CC)(CC)Cc2ccccc2)=CC1=O)Cc1ccccc1 [Benzoquinonium dibromide],129 ± 29%
9,"CN(C(=O)Cc1ccc(Cl)c(Cl)c1)[C@H](CN1CCCC1)c1ccccc1 [ICI-199,441 hydrochloride]",49.6 ± 10%
10,CN1Cc2ccccc2[C@@H]2c3cccc4[nH]cc(c34)C[C@H]21,132 ± 9.8%
11,CCOc1cncc(/C=C/CCNC)c1 [TC 2559 difumarate],90.8 ± 7%
12,CC(N)Cc1c[nH]c2ccc(O)cc12 (stereo not drawn) [α-Methyl-5-hydroxytryptamine maleate],144 ± 31%
13,CN1[C@@H]2CC[C@H]1CC(OC(=O)N1Cc3ccccc3NC1=O)C2 (stereo partly drawn) [DAU 5884 hydrochloride],97.7 ± 16%
14,N[C@@H]1C[C@H]1c1ccccc1 [Tranylcypromine hydrochloride],130 ± 22%
15,NCc1cc(O)no1 [Muscimol],154 ± 28%
16,CN1c2ccccc2C(NCCCCCCC(=O)O)c2ccc(Cl)cc2S1(=O)=O (stereo not drawn) [Tianeptine],98.7 ± 16%
17,O=C(O)CCC(CP(=O)(O)O)C(=O)O (stereo not drawn) [PMPA (NAALADase inhibitor)],126 ± 9.3%
18,CN1C(=O)CCS(=O)(=O)C1c1ccc(Cl)cc1 (stereo not drawn) [Chlormezanone],145 ± 22%
19,CC(C)(Cc1c[nH]c2ccc(Cl)cc12)NCCOc1ccccc1OCC1CC1,< 0%
